Experimental data reported in PubChem BioAssay (NCATS).
Results filed as inconclusive are left out. The source made the active and inactive calls. Unless noted, the call rests on the fitted dose curve; in most records, active means well fitted curve in the direction sought with a large enough effect in the repeat runs; inconclusive means weak or mixed curves; inactive means no such curve, though single readings can be large; an effect the other way counts as inactive or inconclusive.

Columns and labels:
[1] = target: Calcium and integrin-binding protein 1 (Homo sapiens) (UniProt Q99828); assay: Primary qHTS for Identification of Calcium Integrin Binding Protein 1 (CIB1) Competitor (AID 1508620; active means well fitted curve in the direction sought with a large enough effect; an effect the other way counts as inactive or inconclusive;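 further: GST tagged CIB1 binding a fluorescein labelled alphaIIb integrin peptide tracer; top concentration of the series differs between compounds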); details: CIB1-GST / FITC-alphaIIb peptide fluorescence polarization; series mostly up to 57.7 µM
Sequence of Calcium and integrin-binding protein 1 (Homo sapiens) (Q99828 whole entry, looked up): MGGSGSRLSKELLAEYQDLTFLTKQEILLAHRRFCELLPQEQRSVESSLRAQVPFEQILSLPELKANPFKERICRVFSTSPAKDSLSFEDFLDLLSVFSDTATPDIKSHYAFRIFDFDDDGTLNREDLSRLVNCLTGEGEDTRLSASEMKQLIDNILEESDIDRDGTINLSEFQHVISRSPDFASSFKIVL
In short: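 Fluorescence polarization competition: GST-tagged CIB1 (1 uM final) preincubated with compound 15 min at room temperature, then FITC-labelled alphaIIb peptide (100 nM final) added. After 15 min at room temperature, polarization read at Ex 480/Em 540.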

[2] = Primary qHTS for inhibitors of nuclear receptor binding SET domain protein 2 (NSD2) in an RCH-ACV wild type WT cells (2C) (AID 1645877; active means well fitted curve in the direction sought with a large enough effect; an effect the other way counts as inactive or inconclusive; further: nearly all actives have a fitted effect of over 70% in size; further: potency means the concentration at half of the fitted maximal effect); details: RCH-ACV (leukaemia line) NSD2 WT (2C) viability, CellTiter-Glo, 72 h; series mostly up to 44.9 µM
[3] = target: Cytochrome P450 2C9 (Homo sapiens) (UniProt P11712); assay: Cytochrome P450 family 2 subfamily C member 9 (CYP2C9) small molecule antagonists: luciferase biochemical (cell-free) qHTS assay (AID 1645842); details: P450-Glo CYP2C9 enzyme assay, luciferin luminescence; series mostly up to 57.4 µM; further: potency means the concentration at half of the fitted maximal effect; nearly all actives have a fitted effect of over 55% in size
Sequence of Cytochrome P450 2C9 (Homo sapiens) (P11712 whole entry, looked up): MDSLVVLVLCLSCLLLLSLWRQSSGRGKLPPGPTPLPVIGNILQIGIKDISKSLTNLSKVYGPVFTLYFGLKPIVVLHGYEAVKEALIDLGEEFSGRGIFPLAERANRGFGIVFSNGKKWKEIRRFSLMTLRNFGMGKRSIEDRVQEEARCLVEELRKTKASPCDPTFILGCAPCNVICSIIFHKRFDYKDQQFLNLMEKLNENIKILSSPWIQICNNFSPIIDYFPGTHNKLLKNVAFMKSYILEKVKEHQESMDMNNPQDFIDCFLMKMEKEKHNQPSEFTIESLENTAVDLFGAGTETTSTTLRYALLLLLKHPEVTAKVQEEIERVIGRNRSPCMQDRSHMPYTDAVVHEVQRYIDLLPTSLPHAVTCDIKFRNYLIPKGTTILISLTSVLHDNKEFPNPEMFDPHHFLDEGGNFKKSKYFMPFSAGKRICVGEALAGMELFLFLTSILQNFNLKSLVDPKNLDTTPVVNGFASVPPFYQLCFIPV
In short: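 P450-Glo CYP2C9 system: proluciferin substrate with enzyme in mix containing 0.4% BSA, 10 min at room temperature, then NADPH regeneration solution added and incubated 1 h at 37C. Detection reagent stopped reaction; luminescence read after 20 min as RLU.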

[4] = target: Cytochrome P450 2D6 (Homo sapiens) (UniProt P10635); assay: Cytochrome P450 family 2 subfamily D member 6 (CYP2D6) small molecule antagonists: luciferase biochemical (cell-free) qHTS assay (AID 1645840); details: P450-Glo CYP2D6 enzyme, luciferin luminescence, 1 h; series mostly up to 57.4 µM; further: potency means the concentration at half of the fitted maximal effect; nearly all actives have a fitted effect of over 55% in size
Sequence of Cytochrome P450 2D6 (Homo sapiens) (P10635 whole entry, looked up): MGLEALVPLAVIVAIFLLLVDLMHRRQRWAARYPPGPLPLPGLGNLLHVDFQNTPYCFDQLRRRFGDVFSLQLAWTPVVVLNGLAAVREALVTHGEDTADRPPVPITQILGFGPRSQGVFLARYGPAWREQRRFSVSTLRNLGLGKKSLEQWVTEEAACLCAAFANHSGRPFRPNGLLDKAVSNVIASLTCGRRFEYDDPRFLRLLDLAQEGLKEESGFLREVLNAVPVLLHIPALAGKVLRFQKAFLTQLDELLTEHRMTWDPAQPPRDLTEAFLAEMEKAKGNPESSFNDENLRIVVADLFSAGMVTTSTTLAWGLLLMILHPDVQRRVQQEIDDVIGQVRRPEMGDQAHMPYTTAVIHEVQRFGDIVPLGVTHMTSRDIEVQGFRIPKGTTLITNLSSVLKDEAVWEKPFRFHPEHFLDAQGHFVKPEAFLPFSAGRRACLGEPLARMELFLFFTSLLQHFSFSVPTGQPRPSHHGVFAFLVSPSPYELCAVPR
In short: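 P450-Glo CYP2D6 system: proluciferin substrate converted by enzyme to luciferin, read by luminescence proportional to activity. Enzyme-substrate mix with compound 10 min at room temperature, then NADPH regeneration 1 h before detection reagent.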

OC[C@H]1O[C@@H](Oc2cc(O)cc(-c3cc4ccc(O[C@@H]5O[C@H](CO)[C@@H](O)[C@H](O)[C@H]5O)cc4o3)c2)[C@H](O)[C@@H](O)[C@@H]1O
Potency [1]: inactive | Potency [2]: inactive

O=C(O)c1cccc(CN2C(=O)/C(=C(\c3ccccc3)c3ccc(Cl)cc3)c3ccccc32)c1
Potency [3]: 15.1 µM (active)

CCOc1ccc(-c2cc(NC(=O)c3c(F)cccc3F)c(C(=O)O)s2)cc1
Potency [4]: 7.56 µM (active)

COc1cccc(Cn2ncc3c4sc(S(C)=O)cc4n(C)c3c2=O)c1 (stereo not drawn)
Potency [4]: 10.7 µM (active) | Potency [3]: 12 µM (active)

CCC(=O)OCC(=O)[C@@]1(OC(=O)CC)[C@@H](C)C[C@H]2[C@@H]3CCC4=CC(=O)C=C[C@]4(C)[C@@]3(F)[C@@H](O)C[C@@]21C
Potency [1]: inactive | Potency [2]: 0.0073 µM (active)
